PMC4336329 (PLoS ONE, 2015)
The whole screen tested about 310,000 compounds, of which about 14,000 (4.5%) showed an effect of 50% or more. Effects have a minus sign here. The entries come from a sample that favours strong results as a whole.

These compounds were tested against human ether-à-go-go-related gene (hERG) potassium channel (human, UniProt Q12809) (assay: primary screen, population patch clamp on CHO cells stably expressing hERG; higher = less effect of the substance).
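Also: peak tail current of the secondary pulse compared with the same well before compound.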

Chain of human ether-à-go-go-related gene (hERG) potassium channel (Q12809 whole entry, looked up): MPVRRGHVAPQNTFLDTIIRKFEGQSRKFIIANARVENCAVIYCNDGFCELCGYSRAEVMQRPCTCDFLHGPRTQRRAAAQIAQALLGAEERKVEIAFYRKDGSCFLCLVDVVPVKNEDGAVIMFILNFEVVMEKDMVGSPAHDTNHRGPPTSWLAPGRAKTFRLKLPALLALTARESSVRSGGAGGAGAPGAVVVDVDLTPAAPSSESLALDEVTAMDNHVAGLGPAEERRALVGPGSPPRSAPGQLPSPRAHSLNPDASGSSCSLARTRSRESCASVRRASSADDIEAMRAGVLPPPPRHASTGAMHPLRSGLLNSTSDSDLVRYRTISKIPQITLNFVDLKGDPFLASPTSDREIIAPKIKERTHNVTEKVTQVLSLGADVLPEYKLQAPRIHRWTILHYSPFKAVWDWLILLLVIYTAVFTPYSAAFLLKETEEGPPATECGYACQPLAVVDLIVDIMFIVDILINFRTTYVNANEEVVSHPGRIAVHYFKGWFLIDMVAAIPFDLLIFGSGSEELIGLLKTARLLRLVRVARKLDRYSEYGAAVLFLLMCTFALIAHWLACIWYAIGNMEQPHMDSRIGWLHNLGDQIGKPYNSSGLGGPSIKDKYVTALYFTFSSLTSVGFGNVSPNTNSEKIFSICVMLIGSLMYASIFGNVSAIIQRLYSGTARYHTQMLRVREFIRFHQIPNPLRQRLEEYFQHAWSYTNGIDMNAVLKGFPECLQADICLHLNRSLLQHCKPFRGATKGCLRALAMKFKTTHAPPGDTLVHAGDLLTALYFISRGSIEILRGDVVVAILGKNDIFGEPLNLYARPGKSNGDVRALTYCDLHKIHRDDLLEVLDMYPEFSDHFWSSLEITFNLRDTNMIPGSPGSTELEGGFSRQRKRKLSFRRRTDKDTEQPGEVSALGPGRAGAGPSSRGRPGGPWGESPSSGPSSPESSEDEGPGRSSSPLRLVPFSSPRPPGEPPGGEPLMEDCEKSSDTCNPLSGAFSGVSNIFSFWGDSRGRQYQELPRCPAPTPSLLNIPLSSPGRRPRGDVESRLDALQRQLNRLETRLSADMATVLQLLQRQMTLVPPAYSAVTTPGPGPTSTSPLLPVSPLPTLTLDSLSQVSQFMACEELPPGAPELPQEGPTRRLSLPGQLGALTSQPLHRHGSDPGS

| SMILES | hERG current change (%, negative = inhibition) at 10uM |
| --- | --- |
| CC(C)(C)N=C1NN=C(c2cc3ccccc3o2)CS1 | -9.99% |
| CCc1nccn1CCC(=O)N1CCCC(N2CCN(c3cccc(Cl)c3)CC2)C1 (stereo not drawn) | -36.1% |
| COc1ccc(CCNC(=O)/C(C#N)=C/c2ccc(OCC(=O)NCC3CCCO3)cc2)cc1OC (stereo not drawn) | 11.7% |
| O=C(NCc1ccc2c(c1)OCO2)c1cc(-c2ccccn2)nc2ccccc12 | 4.41% |
| COc1ccc(OC)c(CN2CCN(CC(=O)Nc3ccccc3C(=O)NC3CC3)CC2)c1 | -82.5% |
| CN1CC=C(/C=C/c2ccc(-c3ccccc3)cc2)CC1.Cl | -50.1% |
| Cc1nc(N2CCN(C(=O)c3ccco3)CC2)c(C#N)c2c1CCCC2 | 3.21% |
| CC1CCN(c2ccccc2NC(=O)c2ccc(Br)o2)CC1 | -0.73% |
| CCn1c(SCC(=O)c2ccc(OC)cc2)nnc1C1CC1 | 6.73% |
| CC1CCN(S(=O)(=O)c2cn(CC(=O)N3CCN(c4cccc(C(F)(F)F)c4)CC3)cn2)CC1 | -54% |
| O=C(Cn1nnc2ccccc21)c1ccc(Cl)cc1 | -4.9% |
| CS(=O)(=O)N(C(=O)NC(=O)NC1CCS(=O)(=O)C1)C1CCCCC1 (stereo not drawn) | 4.13% |
| COc1cc(NC(=O)CN2CCCCCC2)cc(OC)c1 | 5.28% |
| CCOc1ccc(C2=CSC3=NCCN23)cc1 | -4.08% |
| O=C1[C@@H]2[C@H](C(=O)N1n1cnnc1)[C@H]1C=C[C@@H]2C1 | 11.5% |
| O=C(Nc1cc2c(oc1=O)CCCC2=O)c1cccc(Cl)c1 | 4.61% |
| Cc1cc(C)nc(N2CCN(c3nnnn3-c3ccccc3)CC2)n1 | 9.05% |
| O=C(NCCCCNC(=O)c1ccc(F)cc1)c1ccc(F)cc1 | 13.3% |
| CCOC(=O)c1c(C)[nH]c(C)c1S(=O)(=O)NCc1cc(C)ccc1C | -6.49% |
| O=C(O)C(=O)O.c1ccc(COc2ccc(OCCCN3CCCC3)cc2)cc1 | -73.8% |
| Cc1ccc(C)c(CN2CCC(CNC(=O)Nc3ccc(F)c(Cl)c3)CC2)c1 | -65% |
| O=C(c1cc2cc(F)ccc2[nH]1)N1CCN(c2ccc(F)cc2)CC1 | -4.93% |
| CCOCC(=O)Nc1ccc(Br)c(C)c1 | 4.88% |

| SMILES | hERG current change (%, negative = inhibition) at 10uM |
| --- | --- |
| COc1ccc(CCNC(=O)c2c(C)nc3ccccn23)cc1 | -4.75% |
| CN1CCN(c2ccc(NC(=O)c3ccc([N+](=O)[O-])o3)cc2Cl)CC1 | -57.3% |
| CCCN(Cc1nnc(-c2ccccc2Cl)o1)C(=O)c1cc2ccccc2o1 | -17% |
| C/C(=C\c1ccccc1)CN1CCN(C)CC1 | 16.2% |
| COc1ccc(C)cc1NC(=O)COCC(=O)O | -8.48% |
| Cc1cc(C)c(NC(=O)COC(=O)c2ccc([N+](=O)[O-])s2)c(C)c1 | 0.0437% |
| COC(=O)c1ccc(/C=N/OCC(=O)NCc2ccc(F)cc2)cc1 | 17.9% |
| O=C(Nc1c(-c2ccccc2)nc2ncccn12)c1cc2ccccc2oc1=O | -12.2% |
| CN(CCc1ccccc1)C1CCCN(S(=O)(=O)c2cccc(F)c2)C1 (stereo not drawn) | -48.1% |
| Br.CCOC(=O)c1c(CSC(=N)N)n(-c2ccc(C)cc2)c2cc(Br)c(OC(C)=O)cc12 | -65.4% |
| CC1(C)CC(N2CCCCC2)=CC(=[N+]2CCCCC2)C1.[I-] | 8.09% |
| CCN(CC(=O)Nc1cccc(S(N)(=O)=O)c1)Cc1nc2ccccc2c(=O)[nH]1 | 3.49% |
| C[C@]12CCC3C(CC[C@H]4CC(O)CC[C@]34C)C1CC/C2=N/O (stereo partly drawn) | 13.3% |
| CCCN(CCC)C1=CC(=[N+]2CCCC2)CC(C)(C)C1.[I-] | -72.4% |
| Cc1cc(OCC(=O)NCCc2c[nH]c3ccccc23)c2c(C)c(C)c(=O)oc2c1 | 3.37% |
| O=C(c1nc(SCc2ccc([N+](=O)[O-])cc2)n2ccccc12)C(F)(F)F | -71.1% |
| CCCCn1cnc2c(oc3nc4c(cc32)CCCC4)c1=O | -55.5% |
| CCOc1ccc(S(=O)(=O)N2CCN(Cc3ccccc3)CC2)cc1 | 1.61% |
| O=S(=O)(c1cc(Cl)ccc1Cl)N1CCN(Cc2ccco2)CC1 | -54.1% |
| COc1ccc2c(c1)O[C@@]1(CCCC[C@@H]1C)CC2=O | -1.09% |
| Cc1oc(-c2ccccc2F)nc1CS(=O)(=O)CC(=O)NCc1ccco1 | -27.3% |
| O=C(N/N=C/c1ccc([N+](=O)[O-])o1)c1cc(-c2ccncc2)nc2ccccc12 | -62.9% |
| CCn1c(SCC(=O)Nc2ccc(C(C)=O)cc2)nc2c([nH]c3ccccc32)c1=O | 5.85% |

| SMILES | hERG current change (%, negative = inhibition) at 10uM |
| --- | --- |
| Cc1cc(=O)n2nc(N3CCC(C(=O)NCc4cccc(Br)c4)CC3)sc2n1 | -51.4% |
| O=C(CN1CCC(C(=O)c2ccc(F)cc2)CC1)Nc1ccccc1 | -29.7% |
| COc1ccc(C)cc1NC(=O)CN1CCN(S(=O)(=O)c2ccc(Br)cc2)CC1 | -30.5% |
| C#CCOCCOCCOCCNc1nc(N2CCN(C(=O)CCCCCCCCCCNC(=O)[C@H](CCC(=O)O)n3cc(CCCCCN)nn3)CC2)nc(N2CCN(C(=O)CCCCCCCCCCNC(=O)[C@@H]([C@H](C)O)n3cc(C)nn3)CC2)n1 | 20.1% |
| Cl.OCCN1CCN(CC(O)COc2ccc(Cl)cc2)CC1 (stereo not drawn) | -20.6% |
| COc1ccc(CCNC(=O)c2ccc(CS(=O)Cc3ccc(Cl)cc3)o2)cc1OC (stereo not drawn) | -26.7% |
| Cc1ccc(-c2csnn2)cc1 | 6.13% |
| NC[C@H]1O[C@H](O[C@H]2[C@H](O)[C@@H](O[C@H]3O[C@H](CO)[C@@H](O)[C@H](N)[C@H]3O)[C@H](N)C[C@@H]2N)[C@H](N)C[C@@H]1O.O=S(=O)(O)O | 4.47% |
| CCN(c1ccccc1)S(=O)(=O)c1ccc(Oc2ccc(-n3ccnc3)cc2)nc1 | -77.4% |
| COc1ccc(C(C(=O)NC(C)(C)C)N(Cc2cccnc2)C(=O)CCC(=O)Nc2cc(C)on2)cc1 (stereo not drawn) | 10.9% |
| Fc1ccc(CN2CCN(C(c3ccccc3)c3ccccc3)CC2)cc1.O=C(O)C(=O)O | 15% |
| COc1ccc(OC2C(=O)N(Cc3ccc4c(c3)OCO4)C2c2sccc2C)cc1 (stereo not drawn) | -5.31% |
| CCOc1ccc(NC(=S)NCCCc2ccccc2)cc1 | -12.4% |
| CCN1CCN(C(=O)c2cc(-c3cccnc3)nc3ccc(Br)cc23)CC1 | -28.5% |
| N#CC(c1ccccn1)c1ncc(C(F)(F)F)cc1Cl (stereo not drawn) | 23.5% |
| Cc1nc(-c2ccc(F)cc2)c(CC(=O)Nc2cccc(S(=O)(=O)N3CCOCC3)c2)s1 | -15.8% |
| CCn1c(N2CCN(CC(=O)c3c(C)n(C)c4ccc(OC)cc34)CC2)nc2c1c(=O)[nH]c(=O)n2C | 3.19% |
| O=C(OCC(=O)N1CCN(c2ccccc2)CC1)c1ccccc1[N+](=O)[O-] | -28.8% |
| O=C(CSc1nnc(COc2ccc(Cl)cc2)o1)NC1CC2CCC1C2 (stereo not drawn) | 11.5% |
| CCOC(=O)c1ccc2cccc(C)n2c1=O | 3.05% |
| CC(OC(=O)c1cc(Br)ccc1O)C(=O)NC1(C#N)CCCCC1 (stereo not drawn) | 27.3% |
| CCOc1ccc(C2C=C(c3ccccc3)Nc3ncnn32)cc1 (stereo not drawn) | -47.2% |
| COCCN(C(=O)CSc1nnc(C)n1-c1ccc(C)cc1)c1c(N)n(Cc2ccccc2)c(=O)[nH]c1=O | -2.83% |

| SMILES | hERG current change (%, negative = inhibition) at 10uM |
| --- | --- |
| O=[N+]([O-])c1ccc(NC2CCN(Cc3ccccc3)CC2)c([N+](=O)[O-])c1 | -85.4% |
| CCCN(CCC)Cc1c(C(=O)N/N=C/c2ccsc2)nnn1-c1nonc1N | -14.6% |
| CCOc1ccc2[nH]c3c(NCCOC)ncnc3c2c1 | -9.5% |
| C/C(=N\NC(=O)COc1ccc(C(C)(C)C)cc1)c1ccc(-n2ccnc2)cc1 | -58.9% |
| CN(CC(=O)Nc1ccc(F)c(F)c1F)C(=O)c1ccc(-n2cncn2)c([N+](=O)[O-])c1 | -40.6% |
| CC1CCN(c2nnc(-c3cccs3)c3ccccc23)CC1 | -41.6% |
| OCC1(Cc2ccccc2)CCN(CCCC2CCCC2)CC1 | -76.8% |
| N=c1c2c3c(sc2nc2n1CCCCC2)CCCCC3 | -53% |
| O=C(O)C(=O)O.c1ccc(Cc2ccc(OCCCNC3CCCC3)cc2)cc1 | -58.9% |
| Cc1cc(N2CCN(C)CC2)nc2ccc(NC(=S)NC3CC3)cc12 | 3.2% |
| O=S(=O)(c1cccs1)N1CCN(Cc2nc3ccccc3s2)CC1 | -27.8% |
| O=C(COc1ccccc1)N1CCN(Cc2c[nH]c3ccccc23)CC1 | -47.4% |
| COc1ccc(NC(C)=O)c(C)c1 | 18.2% |
| O=C(Nc1cccc(Cl)c1)N1CCCC1 | 5.7% |
| Cc1ccc(P(=O)(OCCN2CCOCC2)C(C)(C)C)o1 (stereo not drawn) | -4.4% |
| CCOC(=O)c1ccccc1NC(=O)COC(=O)CCC(=O)c1ccccc1 | 16.3% |
| CN(C)CC(O)COc1ccc(C(C)(C)c2ccc(OCC(O)CN(C)C)cc2)cc1.Cl (stereo not drawn) | 12.5% |
| COc1ccc(CCNc2cc(N3CCN(C(=O)c4ccc(C)cc4)CC3)ccc2[N+](=O)[O-])cc1OC | 8.2% |
| Clc1ccc(CNC2CCN(Cc3ccccc3)CC2)cc1 | -72.7% |
| CCCCc1cc(=O)oc2cc(C)cc(OC(C)C(=O)NCc3ccncc3)c12 (stereo not drawn) | -36% |
| c1ccc2nc3c(nc2c1)c1ccccc1n3CCN1CCOCC1 | -48.5% |
